# SARS PLP yeast: SARS-CoV PLP inhibition in yeast | S. cerevisiae expressing SARS-CoV PLpro, growth rescue | Potency, µM (titrated, usually from 32.9 µM), inactives show at the top dose activity, positive = growth rescue, actives largely listed as activators | actives 0.19% (n = 330,000) | AID 485353; calls by dose curve; also: potency is read from the fitted curve at half-maximal effect; 0% is about no effect; nearly all actives have a fitted effect of over 55% in size
# AMA1-RON2 inh: AMA1-RON2 (P. falciparum) interaction inhibition; AlphaScreen AMA1-biotinylated RON2 peptide binding; AID 720542; actives 0.2% (n = 360,000); Potency, µM (highest dose often 58.2 µM), without a hit: at the highest dose activity change, negative = inhibition, actives largely listed as inhibitors;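 also: potency is read from the fitted curve at half-maximal effect; 0% = vehicle wells and -100% = peptide control; nearly all actives have a fitted effect of over 45% in size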
#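 AMA1 (3D7) with his tag at 25 nM final met compounds first, then biotinylated RON2 peptide at 25 nM; detection used donor plus acceptor beads, 10 µg/mL apiece, read by AlphaScreen after 30 min at room temperature.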
# Shiga toxin inh: inhibitors of Shiga toxin in Vero cells; AID 2315; inhibition, % at 38.7 µM; Vero cells, Shiga toxin protein synthesis inhibition reporter; actives 9.2% (n = 290,000); in the data active = inhibition mostly above about 28%, no sharp cut-off; inactive = mostly below about 43%; also: 0% is about no effect
# CHX counter: counter-screen for Shiga toxin inhibitors: cycloheximide protein synthesis inhibition. cell reporter, cycloheximide protein synthesis inhibition counterscreen. max response, %. actives 12% (n = 300,000). AID 2314; in the data active = max response mostly above about 13%, no sharp cut-off; inactive = mostly below about 14%; also: read at 38.3 µM for the half of the compounds with a filed dose; 0% is about no effect
# Pf growth 48h: inhibits P. falciparum growth in the first generation, 48 h | P. falciparum luciferase growth in erythrocytes, 48 h | Potency, µM (titrated, usually from 28.7 µM), without a hit: top-dose activity change, negative = inhibition, usual class: inhibitors | actives 5.9% (n = 310,000) | AID 504832; also: potency is read from the fitted curve at half-maximal effect; % is scaled to controls: 0 for no effect and ±100 for the full control effect
#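 Growth was read as firefly luciferase luminescence after a 48 h, 37 C, 5% CO2 exposure of compounds to reporter-bearing P. falciparum cultures (0.1% parasitemia, 2% hematocrit final) in Albumax-supplemented RPMI 1640.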
# Pf growth 96h: inhibits malaria parasite growth, 96 h | actives 6.9% (n = 320,000) | AID 504834 | P. falciparum luciferase reporter growth, 96 h | Potency, µM (titrated, usually from 28.7 µM), without a hit: at the highest dose activity change, negative = inhibition, actives largely listed as inhibitors; also: potency is read from the fitted curve at half-maximal effect; % is scaled to controls: 0 for no effect and ±100 for the full control effect
#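 96 h incubation, 37 C, 5% CO2, of luciferase-reporter P. falciparum-infected RBCs (2% hematocrit, 0.05% parasitemia final) with test compounds; endpoint luminescence.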
# Starred values were filed as active, the others as inactive; u = inconclusive; x = no result given; [ ] = remark or other dose. Compounds with a hit are over-represented: about 19% of the library has one in this group of screens. Unless noted, calls follow the shape of the dose curve; as a rule, active = well fitted curve in the direction sought with a large enough effect; inconclusive = small, poorly fitted or top-dose-only effect, or another doubt; inactive = no such curve, though single readings can be large; an effect the other way counts as inactive or inconclusive.
SMILES,SARS PLP yeast,AMA1-RON2 inh,Shiga toxin inh,CHX counter,Pf growth 48h,Pf growth 96h
FC(F)Oc1ccc(-c2csc(NNC3=NCCCCC3)n2)cc1,-4%,19%,35,21*,u,u
O=C1C=CC2=C3c4cc(O)c(O)cc4CC3(O)COC2=C1O (configuration not stated),x,2.8µM*,x,x,x,x
COc1ccc([N+](=O)[O-])cc1NS(=O)(=O)c1ccc(Cl)c(C(=O)Nc2sc3c(c2C#N)CCCCC3)c1,1%,x,4,0,-4%,19%
CCN(CC)c1ccc(NC(=O)c2cccc(C)c2OC)c(C)c1,-5%,-28%,87*,65*,106%,24%
CCCN1CCN(CCCNC(=O)c2ccccc2NC(=O)C2=C(C)OCCS2)CC1,3%,2%,-7,4,u,58%
COc1cc(NC(=O)c2cccc(COCC(F)(F)C(F)F)c2)cc(OC)c1OC,23%,64%,12,-2,3%,21%
COC(=O)C1=CN(CC2CCCO2)C=C(C(=O)OC)C1c1ccsc1 (configuration not stated),8%,26%,6,-4,u,x
Cc1cc(C)c(C#N)c(SCC(=O)Nc2nnc(-c3ccccc3)s2)n1,0%,-4%,6,-2,4%,x
O=C(Nc1cccc(S(=O)(=O)c2cccc(NC(=O)c3ccco3)c2)c1)c1ccco1,1%,2%,28*,20*,13µM*,12µM*
Cc1ccccc1NC(=S)NC(NC(=O)c1ccccc1C)C(Cl)(Cl)Cl (configuration not stated),4%,15%,-5,-3,u,2.6µM*
Cc1cccc(/N=C/c2sc3ccccc3c2O)n1,-2%,-6%,39*,44*,9%,u
CN(C)CC(NC(=O)c1cccc(S(=O)(=O)Nc2ccc3c(c2)OCO3)c1)c1ccccc1 (configuration not stated),-7%[6.58 µM],1%,x,x,u,4.1µM*
O=C(CCc1nnc(-c2ccc3c(c2)OCO3)o1)N(Cc1ccncc1)CC1CCCO1 (configuration not stated),0%,-1%,36,-4,u,4%
COCCCN(C(=O)CCSc1ccc(F)cc1)c1c(N)n(Cc2ccccc2)c(=O)[nH]c1=O,5%,2%,x,x,12µM*,u
Cc1ccc(C)c(S(=O)(=O)NCc2ccc(C(=O)N3CCN(c4ccccc4)CC3)cc2)c1,u,-29%,-29,-1,-13%,-31%
CCc1ccnc(NC(=O)NS(=O)(=O)c2ccc(C)cc2)c1,1%,-3%,23,16*,41%,84%
CCOC(=O)CSC1=NC(=O)/C(=C/c2ccc(Br)cc2)S1,-24%,-6%,60*,30*,153%,-3%
CC1CCCCN1C(=O)CSc1nnc(-c2cccs2)o1 (configuration not stated),0%,17%,67*,48*,137%,28%
COc1ccc2c(CN(Cc3ccccc3)Cc3ccccc3)cc(=O)oc2c1,x,-2%,x,x,x,x
C[C@H](CO)N1C[C@H](C)[C@@H](CN(C)S(=O)(=O)c2ccccc2)Oc2c(NC(=O)CCC(F)(F)F)cccc2C1=O,-4%,-17%,x,x,x,x
COc1ccc(/C=C/C(=O)NCCSCc2ccco2)cc1OC,0%,-3%,17,1,-4%,-19%
Cc1ccc(S(=O)(=O)NCCC(=O)NCC(c2ccco2)N2CCCCC2)cc1C (configuration not stated),4%,-6%,x,x,u,u
Oc1c(Br)cc(Br)cc1C=Nc1ccc2c(c1)OCO2,-22%,3%,23,1,-7%,34%
CC(C)COc1ccc(C(=O)Nc2scc(-c3ccc(Cl)cc3Cl)c2C(N)=O)cc1,-5%,-1%,-13,3,3.3µM*,u
CC1CCC(NC(=O)c2cc(Cl)nc3ccccc23)CC1 (configuration not stated),-11%,-9%,x,x,52%,65%
SMILES,SARS PLP yeast,AMA1-RON2 inh,Shiga toxin inh,CHX counter,Pf growth 48h,Pf growth 96h
CCC1CSC(Nc2ccc(C(=O)/C=C/c3cccc(C)c3)cc2)=N1 (configuration not stated),-11%,-14%,-2,13*,25%,u
O=C(NCCOc1ccccc1)c1cc(C(=O)NCCOc2ccccc2)cc([N+](=O)[O-])c1,-31%,-12%,10,-2,12µM*,u
CCOc1ccc(C(=O)OCC(=O)Nc2ccc3c(c2)OCCO3)cc1OC,9%,-2%,x,x,10%,-15%
CCCc1nnc(NC(=O)CS(=O)(=O)c2ccc(C)cc2)s1,4%,-4%,-2,-2,10%,u
Cc1ccccc1/C=C/C12NC(=O)CN1c1ccccc1C2(C)C (configuration not stated),0%,3%,63,24*,u,u
C=C(C)COc1ccc(-c2[nH]ncc2-c2ccccc2)c(O)c1,-20%,-1%,13,-1,10µM*,u
Cc1nn(-c2ccc(N3CCOCC3)nn2)c(C)c1CCC(=O)NCc1ccccc1,11%,2%,14,3,1%,1%
O=C(c1ccccc1)c1ccc2ccccc2c1,x,28%,x,x,x,x
O=C(Nc1cccnc1)C1CCCN(S(=O)(=O)c2cccc3nsnc23)C1 (configuration not stated),2%,-10%,-5,-5,x,53%
O=C(Nc1ccc(C(=O)N2CCCC2)cc1)Nc1ccc(Cl)cc1Cl,-1%,16%,-2,-1,16%,-5%
Cc1cc2cc(CNC(=O)NC3CCCCC3)ccc2[nH]1,0%,-11%,40*,18*,u,x
CCOC(=O)c1sc(N)c(C(=O)OCC)c1C,-3%,-3%,81*,51*,66%,64%
Cc1ccccc1-n1c(SCC(=O)c2cc(C)n(C)c2C)nnc1-c1ccncc1,-2%,7%,-8,2,u,u
Cc1cc([N+](=O)[O-])ccc1N(C)C,-9%,-2%,-15,-5,-6%,40%
CSCC[C@H](NC(=O)[C@H](CC(C)C)NC(=O)CNC(=O)[C@@H]1CCCN1C(=O)[C@H](Cc1ccccc1)NC(=O)[C@H](Cc1ccccc1)NC(=O)[C@H](CC(=O)O)NC(=O)[C@H](Cc1cnc[nH]1)NC(=O)[C@H](CCSC)NC(=O)[C@@H](N)CC(=O)O)C(N)=O,x,x,-6,-4,x,x
CCC(=O)Nc1cccc(C(=O)OCC(=O)c2ccccc2Cl)c1,-2%,-2%,74*,31*,36%,37%
COC(=O)c1ccc(CNC(=O)COC(=O)CC23CC4CC(CC(Br)(C4)C2)C3)cc1,-10%,-2%,-7,-2,u,4%
CC1CCCN(S(=O)(=O)c2ccc(S(=O)(=O)N3CCCN(Cc4ccccc4)C3)cc2)C1 (configuration not stated),5%,-9%,-13,-4,x,x

# Screening results deposited in PubChem by National Center for Advancing Translational Sciences (NCATS).
